# Measurements published in PubChem BioAssay AID795 (NMMLSC, 2007).
# In all, about 24,000 compounds went through this assay and about 130 (0.54%) were called active. Many of the other results were omitted from the sample, so actives are more common in it than they were. Values without a mark were called inactive.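 How the source made its calls: active means side scatter shift above 30%; inactive means the rest.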 Square brackets hold non-standard residues; d marks the D form. Peptide text beside a SMILES is read from it. ξ: configuration not given here. ξV = CC(C)C(N)C(=O)O
# Test: inducers of granularity increase in LNCaP cells – cell-based, flow cytometry side scatter, primary screen (AID 795);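 further: androgen-responsive LNCaP prostate cancer cells in charcoal-stripped serum medium; percent of cells past a gate set so DMSO wells show 10% shift; higher shift means more granular cells and more differentiation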
# Conditions: LNCaP differentiation, 4 d, at 10 µM, hits give high values
row,Compound,side scatter shift
1,Cc1cc(C)nc(NC2=NCC(=O)N2c2ccc(Cl)cc2)n1,5%
2,CCOC(=O)C1CCN(C(=O)CSc2cc(=O)n(C)c3ccccc23)CC1,8%
3,COc1ccccc1-n1cnc2cc(NS(=O)(=O)c3ccccc3)ccc21,11%
4,CCN(CC)CCCNC(=O)c1cc(-c2cccc(Cl)c2)on1,33% (active)
5,COc1nc(Oc2ccc(=O)n(C)n2)nc(N(C)C)n1,10%
6,O=c1cc(O)nc(SCc2ccccc2Cl)[nH]1,7%
7,COc1cc(OC)cc(-c2nc3nc(C)c(CCC(=O)NCc4ccco4)c(C)n3n2)c1,5%
8,CCCOC(=O)c1[nH]c2c(c1C)C(=O)CC(c1cc(OC)c(OC)c(OC)c1)C2 (stereo unspecified),11%
9,CCc1c(C)nc(N2CCN(Cc3ccccc3)CC2)[nH]c1=O,8%
10,S=C1SCN(CCN2CCOCC2)CN1Cc1ccccc1,18%
11,CCCSc1nc2c(c(=O)[nH]c(=O)n2C)n1CCc1ccccc1,9%
12,CCCCN(CC)CCCNC(=O)CS(=O)(=O)Cc1nc(-c2cccc(OC)c2)oc1C,7%
13,O=C(c1ccco1)N1CCN(c2cccc(Cl)c2)CC1,16%
14,CC1=C(C(=O)Nc2ccccc2)C(c2cccs2)C(C#N)=C(SCC#N)N1 (stereo unspecified),4%
15,CCCCc1nccn1CCn1ccnc1CCCC,7%
16,CCCN1CCN(CCCNC(=O)CN2C(=O)COc3ccccc32)CC1,7%
17,O=C(C1CC1)N1CCN=C1SCc1ccc(Cl)cc1,11%
18,COc1ccc(OC)c(NC(=O)CC(Cc2ccccc2OC)C(=O)O)c1 (stereo unspecified),15%
19,COc1ccc2c(c1)CCc1c(C(=O)Nc3c(C)n(C)n(-c4ccccc4)c3=O)noc1-2,1%
20,O=C(NCc1cccnc1)c1ccc(CS(=O)(=O)c2ccc(Br)cc2)o1,4%
21,Cn1c(CNC(=O)C(C)(C)C)nc2ccccc21,3%

row,Compound,side scatter shift
1,Cc1cc(C)nc(SCc2nnc(SCC(=O)Nc3ncc(C)s3)n2Cc2ccco2)n1,16%
2,CCN(Cc1ccccc1)C(=O)CSc1nc(C)cc2c1C(=O)OC2,4%
3,CCCS(=O)(=O)N1CCN(C(=O)c2cccs2)CC1,14%
4,Cc1cccn2c(=O)c3cc(C#N)c(=O)n(CCCN4CCOCC4)c3nc12,4%
5,Nc1c(C(=O)NCc2ccccc2)nnn1Cc1cccc(Cl)c1,24%
6,CCOC(=O)c1nc(-c2ccc3c(c2)OCO3)[nH]c1C,7%
7,CCCN1CCN(C(=O)Cn2ncc3ccccc32)CC1,6%
8,Cc1ccc(S(=O)(=O)N2CCCC2CO)cc1 (stereo unspecified),16%
9,OCCNCCCCOc1ccccc1F,7%
10,Cc1ccc(S(=O)(=O)n2nc(OC(=O)C(C)(C)C)cc2N)cc1,6%
11,O=C(CN1C(=O)C2C3C=CC(C3)C2C1=O)NCC1COc2ccccc2O1 (stereo unspecified),9%
12,Cn1c(C(=O)NCCCN2CCN(c3cccc(Cl)c3)CC2)cc2c(=O)n(C)c3ccccc3c21,92% (active)
13,O=S(=O)(Nc1ccccn1)c1ccc(Oc2ccccc2)cc1,13%
14,COC(=O)c1[nH]c2ccccc2c1NS(=O)(=O)c1ccc(OC)cc1OC,10%
15,O=C(OCc1ccccc1F)c1ccc2c(c1)OCCO2,10%
16,O=C(NCCc1ccc(Cl)cc1)C1CC(=O)N(C2CCCCC2)C1 (stereo unspecified),24%
17,COc1ccccc1C(=O)N1CCNC(=O)C1CC(=O)Nc1ccc(Cl)cc1 (stereo unspecified),7%
18,Cc1ccc(C)c(NC(=O)CSc2nnc(Cc3cccn3C)n2-c2ccc(F)cc2)c1,12%
19,CCOC(=O)C1(c2ccccc2)NC(c2ccc(N(C)C)cc2)C2C(=O)N(C)C(=O)C21 (stereo unspecified),11%
20,Cn1c(=O)cc(SCC(=O)N2CCCC2)c2cc(Cl)ccc21,9%
21,O=C(c1ccc(=O)[nH]c1)N(Cc1ccco1)C1(C(=O)NC2CCCCC2)CCCCC1,1%

row,Compound,side scatter shift
1,CCOC(=O)C1C(=O)C=C(c2ccc(OC)cc2)CC1c1ccco1 (stereo unspecified),5%
2,O=C(CCCn1c(SCC(=O)c2ccc(F)cc2)nc2ccccc2c1=O)NCc1ccco1,8%
3,CCc1nnc(NC(=O)CSc2nnc(Cc3ccccc3)n2-c2ccc(OC)cc2)s1,6%
4,CCOC(=O)c1c(N)c(C#N)nn1-c1ccccc1C(=O)OC,6%
5,CCn1cc(C(=O)N2CCN(C3CCCCC3)CC2)c2cc(OC)c(OC)cc2c1=O,7%
6,CCn1c(=O)cc(OCC(=O)NCCCN2CCN(c3cccc(Cl)c3)CC2)c2ccccc21,27%
7,COc1cc2ccccc2cc1C(=O)Nc1ccc(S(=O)(=O)Nc2cc(C)on2)cc1,12%
8,O=C(CSc1nc2[nH]ncc2c(=O)n1-c1ccccc1)N1CCCc2ccccc21,5%
9,CC(=O)NC(C(=O)NCC(N)=O)C(C)C (stereo unspecified) (Ac-[ξV]-Gly-NH2),7%
10,O=C(c1ccco1)N1CCN(CC(=O)N(C2CCCCC2)C2CCS(=O)(=O)C2)CC1 (stereo unspecified),9%
11,Cc1nn(Cc2ccc(Cl)c(Cl)c2)c(C)c1NC(=O)c1cc(C2CC2)on1,13%
12,Cc1ccc(N2CCN(c3ccc(C)cc3)C2c2ccccn2)cc1,16%
13,CCCCn1c(=S)[nH]c2ncccc2c1=O,3%
14,CC(NC(=O)COc1ccccc1)C(=O)NC1=NCCS1 (stereo unspecified),13%
15,CCN(c1ccc2c(c1)OCO2)S(=O)(=O)c1cc(Br)cc2c1N(C(=O)C1CC1)CC2,6%
16,CCOC(=O)C1CCCN(C(=O)c2ccc(CS(=O)(=O)c3ccc(Br)cc3)o2)C1 (stereo unspecified),8%
17,CSCCC(NC(=O)C1CCC(C)CC1)C(=O)NCc1ccco1 (stereo unspecified),3%
18,COc1cc2[nH]c(=O)n(CCC(=O)NC3CCN(Cc4ccccc4)CC3)c(=O)c2cc1OC,2%
19,O=C(Cn1c(=O)n(Cc2ccco2)c(=O)c2ccccc21)NCC1CCCO1 (stereo unspecified),3%
20,COc1ccc(N2C(=O)C3CCCN3C2c2cccs2)cc1 (stereo unspecified),9%
21,FC(F)Oc1ccccc1C1CC(c2ccc(Br)s2)Nc2ncnn21 (stereo unspecified),11%

row,Compound,side scatter shift
1,CC1(C)C(=O)Nc2ccccc2N1C(=O)COC(=O)Cn1cnc2ccccc2c1=O,7%
2,COc1ccc(OC)c(N=Cc2c(O)[nH]c3ccccc23)c1,48% (active)
3,CC1CCc2c(sc3c2C2=NS(=O)(=O)CCN2C=N3)C1 (stereo unspecified),12%
4,CCOc1ccccc1NC(=O)c1cc(S(=O)(=O)N2CCC3(CC2)OCCO3)ccc1F,7%
5,COc1cccc(NC(=O)Nc2nnc(N3CCCCC3C)s2)c1 (stereo unspecified),6%
6,COc1cccc(NS(=O)(=O)c2ccc3[nH]cc(C(=O)NCCCOC(C)C)c(=O)c3c2)c1,11%
7,Cc1noc(C)c1S(=O)(=O)N1CCCC(C(=O)Nc2nccs2)C1 (stereo unspecified),13%
8,CC1=C(C(=O)OC2CCCCC2)C(c2cccnc2)n2ncnc2N1 (stereo unspecified),1%
9,Nc1ccc(-n2nncc2-c2ccco2)cc1,2%
10,O=C(CC(Cc1ccccc1)C(=O)O)NCCc1ccc2c(c1)OCO2 (stereo unspecified),6%
11,CCCCCCn1c(CN2CCCC(C)C2)nc2c1c(=O)n(C)c(=O)n2C (stereo unspecified),7%
12,c1ccc(CCn2nnnc2CN2CCN(C3CCCC3)CC2)cc1,14%
13,COCCN(CC(=O)Nc1ccccc1C)S(=O)(=O)c1ccc(S(=O)(=O)N2CCCC2)cc1,3%
14,O=C(CCn1c(=S)[nH]c2ccccc2c1=O)NCCCN1CCCC1=O,6%
15,CCOC(=O)c1ccc(NC(=O)Cn2nnc(-c3ccc(C)cc3)n2)cc1,12%
16,Cc1ccc(N(C(=O)CC2NC(=O)NC2=O)C2(C(=O)NC3CCCC3)CCCCC2)cc1 (stereo unspecified),0%
17,Fc1ccc2nc(Nc3nc4c(s3)CCCC4)sc2c1,11%
18,Cc1nc(NC(=O)C23CCC(C)(C(=O)O2)C3(C)C)sc1C (stereo unspecified),4%
